PK Bst: pyruvate kinase (B. stearothermophilus) modulation. purified pyruvate kinase, luminescence ATP production; ribose 5-phosphate activator present at AC10. Potency, µM. hit rate 1.2% among 51,000; in the data active = potency below about 11 µM; inconclusive = mostly about 12 µM to 25 µM;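 the screen sought inhibitors and activators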;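 also: potency is read from the fitted curve at half-maximal effect; scaled between full activation by ribose 5 phosphate and full inhibition by luteolin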
Hsp90 Hop PPI: changes Hsp90-Hop TPR2A binding signal, up or down. AlphaScreen TPR2A-His6 binding biotin-Hsp90 C-terminal peptide. Potency, µM (doses to about 57 µM), for the others: at the top dose activity change, negative = inhibition. hit rate 0.44% among 71,000; active = well fitted curve in either direction with a large enough effect; inconclusive = small, poorly fitted or top-dose-only effect, or another doubt; also: potency is read from the fitted curve at half-maximal effect; % is scaled to controls: 0 for no effect and ±100 for the full control effect
UbGFP stabilizer: ubiquitin-GFP accumulation via proteasome inhibition | Potency, µM (titrated, usually from 45.9 µM), for inactives: at the highest dose activation (GFP accumulation), hits mostly activators | Ubiquitin-GFP reporter cells, proteasome inhibition, GFP fluorescence; response scale: untreated = 0%, 10 µM MG-132 = 100% | AID 526 | 67,000 tested, under 10 active; active = well fitted activation curve with a large enough effect, not every such curve was filed as active; inconclusive = small, poorly fitted or top-dose-only effect, or another doubt; inactive = no such curve, though single readings can be large or run the other way; also: potency is read from the fitted curve at half-maximal effect
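Reporter cells (U2OS, ubiquitin-G76V-GFP fusion) are plated overnight, then treated 4 hr at 37 °C with compound titrations from 46 uM down to 2.9 nM. Activity is scaled against untreated cells and 10 uM MG-132.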
GFP derepression: epigenetic modulators derepressing GFP locus in mouse cells; AID 597; mouse C127i GFP locus derepression, cytometry, 30 h; hit rate 0.09% among 68,000; Potency, µM (series often up to 46.1 µM), inactives show top-dose GFP derepression (activation); also: % of control where 0% means no effect
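Derepression screen: silenced CMV-GFP reporter in murine C127i cells, 30 h compound incubation at 37 C, washed cells imaged by laser-scanning cytometer to enumerate GFP-expressing objects of 20 to 120 um.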
HBB splicing: hemoglobin beta splicing modulation | AID 925 | HBB splicing reporter cell assay, activation; EGFP reporter with mutant IVS2-654 intron; response scale: normalised to 500 nM splice-correcting PNA | hit rate 0.06% among 65,000 | Potency, µM (series often up to 46.1 µM), for the others: top-dose activation, actives largely listed as activators; also: potency is read from the fitted curve at half-maximal effect; 0% is about no effect
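Compounds were applied for 2 days to HeLa EGFP-654 cells, 500/well in Optimem with 2% FCS. The reporter's EGFP is disrupted by mis-splicing of beta-globin intron IVS2-654. Readout: summed well GFP fluorescence from 488 nm laser scanning; reference was 500 nM antisense […] 654 PNA.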
USP2a inh: inhibitors of human ubiquitin-specific protease USP2a; AID 927; O75604; Potency, µM (doses to about 38.3 µM), for inactives: at the highest dose activity change, negative = inhibition, hits mostly inhibitors; hit rate 0.1% among 60,000; USP2a enzymatic assay, qHTS inhibition; also: potency is read from the fitted curve at half-maximal effect; nearly all actives have a fitted effect of over 60% in size
Target sequence (O75604 whole entry, looked up): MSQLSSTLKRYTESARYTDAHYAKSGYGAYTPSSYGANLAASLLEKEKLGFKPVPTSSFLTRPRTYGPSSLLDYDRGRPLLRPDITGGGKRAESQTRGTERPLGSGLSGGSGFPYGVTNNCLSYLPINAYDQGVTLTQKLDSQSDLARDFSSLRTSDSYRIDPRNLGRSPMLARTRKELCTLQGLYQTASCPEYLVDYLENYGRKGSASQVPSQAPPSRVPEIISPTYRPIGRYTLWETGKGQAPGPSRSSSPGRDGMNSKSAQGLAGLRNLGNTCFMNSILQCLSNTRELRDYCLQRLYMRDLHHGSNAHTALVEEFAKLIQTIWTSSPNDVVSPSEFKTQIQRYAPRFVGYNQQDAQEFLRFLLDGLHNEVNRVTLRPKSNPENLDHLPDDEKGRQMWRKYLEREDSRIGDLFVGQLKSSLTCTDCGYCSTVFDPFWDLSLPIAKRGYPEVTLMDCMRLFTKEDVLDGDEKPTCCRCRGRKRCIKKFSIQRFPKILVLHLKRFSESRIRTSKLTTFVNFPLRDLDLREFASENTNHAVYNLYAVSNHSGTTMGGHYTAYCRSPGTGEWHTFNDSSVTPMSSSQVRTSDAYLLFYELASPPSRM
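USP2 core (20nM final) preincubated 30 min RT with compound, then Ub-PLA2 20nM and NBD C6-HPC 20uM final added; buffer 20mM Tris-HCl pH 8.0, 2mM CaCl2. Fluorescence Ex 460/Em 535 read at 0 and 2.5 h; normalized to NEM.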
Active calls of the source: *; i = inactive; ? = inconclusive; . = no result given; ! = repeats disagree; [ ] = dose if it differs, or a comment. Hits are enriched below; roughly 1.3% of the tested compounds scored in any of these assays. Unless noted, calls follow the shape of the dose curve; as a rule, active = well fitted curve in the direction sought with a large enough effect; inconclusive = small, poorly fitted or top-dose-only effect, or another doubt; inactive = no such curve, though single readings can be large; an effect the other way counts as inactive or inconclusive.

SMILES	PK Bst	Hsp90 Hop PPI	UbGFP stabilizer	GFP derepression	HBB splicing	USP2a inh
COc1cccc(C=Nc2cc(C)on2)c1O	.	-1%	1%	0%	4%[0.369 µM]	-8%
N[C@H](Cc1ccc(F)cc1)C(=O)O	.	-6%	8%	1%	2%	-9%
COc1ccc(-c2cc(N3CCCC3)n3ncnc3n2)cc1	9.2*	-2%	0%	0%	1%[57.5 µM]	10%
CC(=O)c1sc(Nc2nc3ccc(F)cc3s2)nc1C	?	19%	3%	?	-2%	34%
N#C/C(=C\c1ccc(O)c(O)c1)C(=O)OCCc1cccs1	.	4µM*	-3%	-1%	.	.
COc1ccc(-c2nsc3c(N4CCN(S(=O)(=O)c5ccccc5)CC4)ncnc23)cc1	>57	3%	-1%	-2%	.	-2%
COc1ccc(-c2nc3cnc(N(C)C)nc3n(CCc3ccccc3)c2=O)cc1	.	0.63µM*	-1%	0%[9.22 µM]	1%	4%
CCc1ccc2oc(-c3cc(N=Cc4cccc(OC)c4O)ccc3O)nc2c1	1.3*	-7%	2%	1%	.	231%
c1ccc2c(c1)nc(-c1ccncc1)n1nnnc21	8.9*	-3%	1%	-2%	-1%	-5%
CN1[C@@H]2CC(OC(=O)[C@@H](CO)c3ccccc3)C[C@@H]1[C@H]1O[C@H]12 (stereo not given in full)	.	4%[11 µM]	-5%[9.17 µM]	3%[9.22 µM]	-1%[9.22 µM]	.
Cn1cccc1-c1nc2ccc(NC(=O)c3ccco3)cc2[nH]1	i	-26%	4%	0%	0%	47%
C[C@@H]1C[C@@]2(C)Oc3ccccc3[C@H]3OC[C@]1(COC(=O)Nc1ccccc1)[C@@H](C)[C@@H]32	.	13%	-4%	-2%[9.22 µM]	.	.
O=C1c2cccnc2-c2ncccc21	>57	-26%	-7%	3%	-2%	0%
O=C(CN1c2cccc3cccc(c23)S1(=O)=O)NCc1ccc2c(c1)OCO2	.	?	-3%[9.17 µM]	0%	3%[0.0738 µM]	29%[7.66 µM]
CC1=C(C(=O)O)N2C(=O)C(NC(=O)C(N)c3ccccc3)C2SC1 (stereo not given)	.	.	.	.	.	-19%
Nc1nc(Cl)nc2c1ncn2[C@@H]1O[C@@H](CO)[C@@H](O)[C@H]1O	.	-7%	0%	-2%	0%	-5%
S=C(NC1CCCCC1)NC1CCCCC1	.	?	.	.	-1%	.
Cc1cc2nc(-c3ccc(SCC(=O)N4CCN(C(=O)c5ccco5)CC4)nc3)[nH]c2cc1C	0.79*	-11%	-2%	0%	0%[57.5 µM]	45%
COc1ccc(-c2cc(C(=O)NCCN3CCOCC3)c3ccccc3n2)cc1	i	0%	0%	2%	2%	10%
O=C1NC(=S)S/C1=C1\Sc2ccccc2N1CCCS(=O)(=O)O	7.7*	-7%	1%	0%	6%	-10%
COc1ccccc1-n1cc(C(=O)NCC(=O)N2CCN(c3ccccc3)CC2)c2ccccc2c1=O	3.7*	-5%	-2%	0%	-2%	24%
CC(C)[C@@H](CC(=O)N[C@@H]1CCNC[C@H]1C(=O)N[C@H](CC(=O)N[C@@H](CCC(=O)O)CC(=O)O)Cc1c[nH]c2ccccc12)NC(=O)C[C@H](CO)NC(=O)[C@@H]1CNCC[C@H]1N	.	32µM*	.	.	-1%	.
COc1ccccc1N1CCN(S(=O)(=O)c2c(C)ccc3nsnc23)CC1	2.9*	-15%	4%	0%	0%	10%
O=C1OC2(c3cc(Br)c(O)c(Br)c3Oc3c2cc(Br)c(O)c3Br)c2c(Cl)c(Cl)c(Cl)c(Cl)c21	.	?	.	.	2%	.
O=C(CSc1nnnn1-c1cccc2c1CCCC2)N1CCOCC1	11*	-7%	-2%	-2%	-1%[57.5 µM]	.
SMILES	PK Bst	Hsp90 Hop PPI	UbGFP stabilizer	GFP derepression	HBB splicing	USP2a inh
COc1ccc(-c2nn3c(-c4ccc(F)cc4)nnc3s2)cc1	.	?	.	0%	1%[0.369 µM]	?
COc1ccc(-c2ccc(SCC(=O)N3CCOCC3)nn2)cc1	i	-3%	2%	2%	0%	6%
O=C(COc1ccccc1O)Nc1ccc(Cl)cc1	11*	3%	-6%	-1%	-3%	1%
COC(=O)c1ccc(-c2nc3ccccc3o2)cc1	.	0%	-6%	0%	.	-1%
c1ccc2nc3c(nc2c1)[nH]c1ccccc13	4.1*	?	0%	0%	9%	4%
Cc1nnc(SCc2cnc(-c3ccc(C(C)C)cc3)s2)n1C	0.56*	-7%	2%	2%	-1%	7%
O=C(Nc1ccc(-c2cn3ccsc3n2)cc1)C1CC1	4.9*	-5%	2%	5%	0%[57.5 µM]	-2%
CC(=O)[C@@]1(O)Cc2c(O)c3c(c(O)c2[C@H](O[C@H]2C[C@H](N)[C@H](O)[C@H](C)O2)C1)C(=O)c1ccccc1C3=O	.	?	-11%	13µM*	13µM*	24%
N[C@H](CS(=O)O)C(=O)O	.	-2%	1%	0%	2%	.
CCOc1cc(C)nc(N2CCCC(C(=O)NCc3ccccc3F)C2)n1 (stereo not given)	>57	2%	1%	-5%	.	7%
COc1ccc(Oc2ncc3nc(-c4cn(C)c5ccccc45)c(=O)n(CCC#N)c3n2)cc1	.	5µM*	0%	-2%[9.22 µM]	-1%	122%
Cc1ccc2nc(-c3ccccn3)oc2c1	6.9*	2%	-4%	-2%	.	4%
O=S1(=O)c2cccc3cccc(c23)N1Cc1nnc(-c2ccccc2Br)o1	2.1*	18%	0%	0%	0%[57.5 µM]	43%
N#C/C(=C\c1ccc(O)c(O)c1)C(=O)NCCCc1ccccc1	>11	5µM*!	-7%	-4%[20.6 µM]	-1%	-3%
C[C@H]1[C@H](C)CC[C@@]2(C(=O)O)CC[C@]3(C)C(=CC[C@H]4[C@@]5(C)C[C@@H](O)[C@H](O)[C@@](C)(CO)[C@@H]5CC[C@@]43C)[C@@H]12	.	4%	1%	-4%[9.22 µM]	.	.
CC1(C)Cc2c(C#N)c(N3CCCC3)nc(-c3ccco3)c2CO1	.	25µM*	-7%	.	0%	.
COc1ccc2c(c1)-c1nc(NC(=O)c3ccco3)sc1CC2	.	6%	-4%	-2%	0%[57.5 µM]	7%
CCN(CC)c1nc2cc(OC)ccc2cc1C#N	.	25µM*	-11%	-1%	-6%	-8%
CCOc1ccc(OCC)c2sc(C)nc12	3.4*	3%	-1%	0%	0%	4%
COCCn1c(=O)c(-c2cn(C)c3ccccc23)nc2cnc(Oc3ccc(OC)cc3)nc21	.	-5%	4%	0%[9.22 µM]	2%	149%
Cn1c(C(=O)Nc2ccc3c(c2)OCCO3)cc2sccc21	3*	-15%	2%	2%	-1%	19%
